Among the data in PubChem BioAssay AID2100 (National Center for Advancing Translational Sciences (NCATS), 2009) are Potency values, retold here.

Out of some 300,000 compounds screened, about 1,200 (0.4%) were called active. Where a call stands in place of a potency, no number is given. Another 3% or so got no clear call; they are omitted. This is one part of a sample in which actives are shown more often than they occur. The call rests on the fitted dose curve; in most records, active means well fitted inhibition curve with a large enough effect; inconclusive means small, poorly fitted or top-dose-only effect, or another doubt; inactive means no such curve, though single readings can be large or run the other way.
Potency means the concentration at half of the fitted maximal effect.

In this experiment the target is Lysosomal alpha-glucosidase (Homo sapiens) (UniProt P10253). As to the kind of experiment: qHTS Assay for Inhibitors and Activators of Human alpha-Glucosidase Cleavage of Glycogen.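 Further: the screen sought inhibitors and activators.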 The conditions noted are these: recombinant GAA, glycogen substrate, Amplex Red glucose oxidase fluorescence; series mostly up to 76.3 µM. The procedure, abridged:
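Recombinant human alpha-glucosidase (4 nM final) hydrolysed bovine liver glycogen (30 ug) for 40 min at 37 C in pH 5.0 citrate/phosphate with 0.01% Tween-20. Released glucose detected by glucose oxidase/Amplex Red, Ex 573/Em 610 nm. Compounds up to 77 uM; AC50 from Hill fits.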
`C/C(=N\O)C1(C)N(O)C(C)(C)C(c2ccc(Br)cc2)=[N+]1[O-]` (centres undefined): the Potency was 6.26 µM (active).
Take `COC(=O)c1cccc(Cn2nnc3sc4c(c3c2=O)CCC(C(C)(C)C)C4)c1` (centres undefined): the Potency result was “inactive”.
As for `Cc1ccc(NNC(=O)c2cccs2)cc1Cl`, the Potency is 14.1 µM (active).
The result for `COc1cc(OC)nc(NC(=O)CCl)n1` reads “inactive”; that for `COC(=O)c1sccc1NC(=S)Nc1ccc(C)cc1`, “inactive”.
With `COC(=O)c1cc(NC(=O)c2ccco2)ccc1N1CCOCC1`, the Potency result was “inactive”.
The result for `O=C(c1ccc(C(F)(F)F)cc1)N1CCC(c2nc(-c3ccc(S(=O)(=O)N4CCCC4)cc3)no2)CC1` reads “inactive”.
The result for `COc1ccc(C(=O)NN(C)c2nc(-c3ccccc3)cc(C)c2S(C)(=O)=O)cc1` reads “inactive”; that for `CCCS(=O)(=O)Nc1c(C(=O)O)[nH]c2ccccc12`, 3.55 µM (active).
The result for `Cn1sc(NC(=O)c2ccccc2)nc1=O` reads “inactive”.
As for `Cc1ccc(Cl)cc1NC(=O)/C(C#N)=C\c1cn(Cc2ccc(F)cc2)c2ccccc12`, the Potency result is “inactive”.
For the compound `O=[N+]([O-])c1ccccc1Nc1ccc(O)cc1`, the Potency is 10 µM (active).
As to `COc1ccc(NC(=O)c2sc(N)nc2-c2ccccc2)cc1`, the Potency result is “inactive”.
With `Cc1cccc(NC(=O)N2CCC(CN3CCc4ccccc4C3)CC2)c1C`, the Potency result was “inactive”.
On to `Cn1c(SCC(=O)N/N=C/c2ccc(O)c(O)c2)nc2ccccc21`, for which the Potency is 8.91 µM (active).
The same measure for `CCOc1ccc(N(CC)S(=O)(=O)N2CCCC(C(=O)Nc3ccc(C(C)=O)cc3)C2)cc1` (centres undefined): “inactive”; for `COc1ccc2c(Sc3ccc(C)cc3)c(C(=O)NC(C)c3ccccc3)[nH]c2c1` (centres undefined): “inactive”; for `CCn1c2ccccc2c2cc(NC(=O)CNC)ccc21`: “inactive”.
The result for `Cc1cc(NC(=O)C2CCC(CNS(=O)(=O)c3ccc(Br)s3)CC2)ccc1Br` (centres undefined) reads “inactive”.
`COc1ccc2[nH]c3c(c2c1)CCN(C(=O)CCC1CCCC1)C3c1ccc(F)cc1` (centres undefined): the Potency entry is “inactive”.
The same measure for `CCN(CC)S(=O)(=O)c1cc([N+](=O)[O-])ccc1N=Nc1c(O)n(C)c2ccccc12`: “inactive”; for `CCOc1ccc(CNC(=O)C2CCCN(S(=O)(=O)N(CC)c3ccc(OCC)cc3)C2)cc1` (centres undefined): “inactive”.
As for `CCOC(=O)c1oc2ccc(S(=O)(=O)n3nc(-c4ccccc4OC)cc3N)cc2c1C`, the Potency entry is “inactive”.
The result for `COc1cccc2c(N/N=C/c3ccco3)cc(C)nc12` reads 8.84 µM (active).
The result for `CCCn1c2ccccc2c2cnn(CC(=O)NCC3CCN(Cc4ccc(C)cc4)CC3)c(=O)c21` reads “inactive”; that for `CCCCN1C(=O)c2[nH]nc(-c3ccccc3O)c2C1c1cccc(OCc2ccccc2)c1` (centres undefined), “inactive”; that for `O=C(CNC(=O)C1COc2ccccc2O1)N/N=C/c1cc(Br)c(O)c(Br)c1` (centres undefined), “inactive”.
The same measure for `Cc1ccc(-c2cc(N)n(Cc3cccc(Cl)c3)n2)cc1`: “inactive”; for `Cc1ccc(S(=O)(=O)Nc2ccccc2CNc2c(C)n(C)n(-c3ccccc3)c2=O)cc1`: 28.2 µM (active); for `Cc1ccc(Nc2c(-c3ccc(C)s3)nc3ccccn23)cc1`: “inactive”.
For `Cc1oc(-c2ccccc2)nc1Cn1c(SCc2cccc(C(F)(F)F)c2)nc2cccnc21`, the Potency result is “inactive”.
In the case of `Cc1cc2cc3c(N)[nH]nc3nc2cc1C`, the Potency was 8.91 µM (active).
The result for `Cc1cccc(C(=O)NCCc2nc3ccccc3n2Cc2ccccc2Cl)c1` reads “inactive”.
The result for `Oc1ccc(N2CCN(C(=S)NCc3ccccc3)CC2)cc1` reads 3.16 µM (active); that for `O=C(CSc1nc(-c2cccc(F)c2)[nH]c1-c1ccccc1)Nc1ccc2c(c1)OCO2`, “inactive”.
The same measure for `Cc1nnc(NCc2ccccc2)c2c1nnn2Cc1ccc(F)cc1`: “inactive”.
Regarding `OCCN(Cc1ccccc1)Cc1ccc(Cl)cc1`, the Potency entry was “inactive”.
The same measure for `NS(=O)(=O)c1ccc(Nc2nc(-c3ccccc3)cs2)cc1`: “inactive”.
The result for `Cc1c(C)c2ccc(OCC(=O)N3CCC(C(=O)O)CC3)c(C)c2oc1=O` reads “inactive”; that for `CCOC(=O)COc1cc(O)c2c(=O)cc(-c3ccccc3)oc2c1`, “inactive”.
Turning to `CCc1ccc(NC(=O)N2CCN(c3ccccc3)CC2)cc1`, the Potency result was “inactive”.
The same measure for `CC(=O)c1c(C)n(S(=O)(=O)c2ccc(Cl)cc2)c2ccc(NS(=O)(=O)c3ccc(Cl)cc3)cc12`: “inactive”; for `Cc1nc2nc(NCc3cccc(Br)c3)[nH]n2c(=O)c1Cc1ccccc1`: “inactive”; for `CCN(CC)c1ccc([N+](=O)[O-])cc1C(=O)O`: “inactive”.
The same measure for `CCN(CC)S(=O)(=O)c1cc([N+](=O)[O-])ccc1NNC(=O)Nc1ccccc1`: 28.2 µM (active); for `COc1ccc2c(c1)C(C)=CC(C)(C)N2C(=O)CNCc1ccc2c(c1)OCO2`: “inactive”.
The result for `CCOc1ccc(C2CC(=O)c3c([nH]c(C(=O)OCc4ccccc4)c3C)C2)cc1` (centres undefined) reads “inactive”; that for `CCOc1ccc2nc(N3CCCC(C(=O)Nc4cc(C)ccc4C)C3)sc2c1` (centres undefined), “inactive”; that for `COc1ccccc1CNC(=O)c1ccc(NC(=O)N2CC(C)Sc3ccccc32)cc1` (centres undefined), “inactive”.
In the case of `CCOC(=O)c1c(NC(=O)/C(C#N)=C/c2ccccc2)sc2c1CCC2`, the Potency entry was “inactive”.
As to `CCOc1ccc(-n2c(O)c(/C=N/Nc3nc(C)cc(C)n3)c3ccccc3c2=O)cc1`, the Potency entry is “inactive”.
On to `O=C(CCl)NNc1cccc(Cl)n1`, for which the Potency is 20 µM (active).
The result for `CC1=Nc2cc(C(=O)N3CCC(C)CC3)ccc2Sc2ccc(Cl)cc21` reads “inactive”; that for `CCn1cc(C(=O)NCCc2ccccc2)c(=O)c2cc(S(=O)(=O)N3CCCCCC3)ccc21`, “inactive”; that for `CCC(=O)N1CCc2cc(S(=O)(=O)NC(CC(C)C)C(=O)NCCc3cccc(C)c3)ccc21` (centres undefined), “inactive”.
The result for `Cc1ccsc1CN(C(=O)c1oc2ccc(Br)cc2c1C)C1CCS(=O)(=O)C1` (centres undefined) reads “inactive”; that for `CCCOc1ccc(N/C=C/C(=O)C(C)(C)C)cc1`, 31.6 µM (active); that for `Cc1c(NS(=O)(=O)c2ccc(Cl)cc2)c(=O)n(-c2ccccc2)n1C`, “inactive”.
Turning to `COc1ccccc1C(=O)Nc1c(C(=O)N(C)Cc2ccccc2)sc2nc(C)c(Cl)c(C)c12`, the Potency result was “inactive”.
Regarding `Cc1ccccc1-c1nc(CS(=O)(=O)CC(=O)Nc2cc(Cl)cc(Cl)c2)c(C)o1`, the Potency entry is “inactive”.
As for `CC(C)C1N=C2c3ccccc3N=C(SCC(=O)c3ccc(O)c(O)c3)N2C1=O` (centres undefined), the Potency is 12.5 µM (active).
As to `CCC(C)(C)NC(=O)C1c2ccccc2Oc2ccccc21`, the Potency entry is “inactive”.
The result for `COC(=O)c1cc(S(=O)(=O)N2CCN(c3cc(Cl)ccc3C)CC2)c[nH]1` reads “inactive”.
For the compound `Oc1ccccc1-c1nc2ccc(Cl)cn2c1Nc1ccc2c(c1)OCCO2`, the Potency entry was “inactive”.
The result for `O=C(Cc1c(Cl)cccc1Cl)NC1CC1` reads “inactive”; that for `CN1C(=O)c2cccc3c(N)ccc(c23)C1=O`, “inactive”.
The same measure for `CC(=O)c1ccc(NC(=O)Nc2ccc([N+](=O)[O-])cc2C)cc1`: “inactive”; for `COc1cc2ccccc2cc1C(=O)Nc1ccc(N2CCOCC2)cc1`: “inactive”; for `O=C(Nc1cc(N2CCOCC2)ncn1)NC1(C(F)(F)F)Oc2ccc(Cl)cc2O1` (centres undefined): 11.1 µM (active).
Consider `Cc1ccc(CCNC(=O)C2CCN(c3nnc(-n4cccc4CNc4ccc(C)cc4)s3)CC2)cc1`, for which the Potency result is “inactive”.
The same measure for `Cc1ccc(CSc2nc3cccnc3n2Cc2ccc(C(=O)NC3CC3)cc2)cc1`: “inactive”.
Turning to `O=C1CC(=O)Nc2cc(S(=O)(=O)N3CCN(c4cccc(C(F)(F)F)c4)CC3)ccc2N1`, the Potency result was “inactive”.
The result for `O=C(Nc1ccc2nc(SCCOc3ccccc3)sc2c1)c1ccco1` reads “inactive”.
The same measure for `COc1ccccc1C1=Nc2cccc3cccc(c23)N1`: 17.6 µM (active); for `CCOc1ccc(N/C=C/C(=O)c2ccccc2)cc1`: “inactive”.
The result for `Cc1cc(C)n2nc(C(=O)Oc3ccc4c(c3)OCO4)nc2n1` reads 12.5 µM (active); that for `O=S(=O)(c1ccc(Br)cc1)c1nnn2c1nc(N1CCOCC1)c1sccc12`, “inactive”.
`Cn1cnc([N+](=O)[O-])c1Nc1ccccc1O`: the Potency was 7.88 µM (active).
The result for `COc1ccc(C)cc1Nc1nc(-c2c(C)[nH]c3ccccc23)cs1` reads “inactive”; that for `COc1ccccc1C(=O)NCCn1cc(SCc2ccccc2Cl)c2ccccc21`, “inactive”.
The same measure for `CCOc1ccc(-n2c(O)c(/C=N/c3ccnn3Cc3ccncc3)c3ccccc3c2=O)cc1`: “inactive”.
For the compound `CCOC(=O)c1c(/N=C/c2cc(C)ccc2O)sc2c1CCC2`, the Potency is 10 µM (active).
The same measure for `Nc1ccc(Nc2ccccc2)cc1`: “inactive”; for `O=C(Nc1ccccc1)Nc1ccc(C(F)(F)F)cn1`: “inactive”; for `CCOc1ccc(N(Cc2ccccc2)C(=O)c2nc(S(C)(=O)=O)ncc2Cl)cc1`: “inactive”.
The same measure for `O=[N+]([O-])c1ccc(N/N=C/c2ccccc2)cc1`: “inactive”.
The same measure for `COc1ccc(-c2csc(Cc3nc(O)cs3)n2)cc1`: “inactive”; for `Cc1ccc(/C=N/NC(=O)CSc2nc3ccccc3o2)cc1`: “inactive”; for `CCOc1ccc(-n2c(O)c(/C=N/Nc3nnc(C)c(=O)[nH]3)c3ccccc3c2=O)cc1`: 39.8 µM (active).
As to `Cc1ccc(S(=O)(=O)CC(=O)Nc2c(C)n(C)n(-c3ccccc3)c2=O)cc1`, the Potency result was “inactive”.
In the case of `CCn1c(SCC(=O)N/N=C/c2ccncc2)nc2ccccc21`, the Potency result was “inactive”.
The result for `CC(C)S(=O)(=O)c1oc(-c2ccc(F)cc2)nc1S(=O)(=O)c1ccc(F)cc1` reads “inactive”; that for `Cc1ccc(NC(=O)c2nc(S(=O)(=O)Cc3cccc(C)c3)ncc2Cl)cc1`, “inactive”; that for `CCOc1ccccc1C(=O)NC1(C(F)(F)F)NC(=O)N(CCc2ccc(OC)c(OC)c2)C1=O` (centres undefined), “inactive”.
The result for `COc1ccc(N2CCN(S(=O)(=O)c3ccc4c(c3)CC(=O)N4)CC2)cc1` reads 59.8 µM (active); that for `CCCOc1ccc(C2c3c(-c4ccccc4O)n[nH]c3C(=O)N2Cc2cccnc2)cc1` (centres undefined), “inactive”.
The result for `COc1ccc(CCNC(=O)c2cc(=O)c3c(C)cc(C)cc3o2)cc1OC` reads “inactive”; that for `O=S(=O)(c1ccc(Cl)cc1)c1nnn2c1nc(NC1CCCC1)c1sccc12`, “inactive”.
For `N#C/C=C\Oc1ccc(Cl)cc1N`, the Potency was 9.92 µM (active).
